An excerpt weighted towards active compounds, which were near 2.8% of everything screened.
LGR2 antag – inhibitors of bursicon-induced LGR2 CRE-luciferase signal, primary screen, cell-based, HEK293, CRE-luciferase reporter, bursicon stimulation; bursicon-stimulated, 4 h; inhibition, % at 9.99 µM; 380,000 tested, 0.35% active;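 active = drop in luminescence signal, shown as inhibition above about 50% in the replicate tests, limit read from the data, passing the limit was not always enough; inconclusive = probably only some replicates passing the limit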;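 also: agonist challenge used bursicon conditioned medium at about half maximal strength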
TWEAK-Fn14 inh – inhibitors of TWEAK-Fn14 signaling, primary screen, luciferase reporter cells, uHTS; TWEAK-stimulated Fn14 reporter cells, luciferase luminescence, 8 h; inhibition, % at 10 µM; 360,000 tested, 2% active; in the data active = inhibition above about 50%
TROY NFkB inh – inhibitors of TROY-driven NF-kB signaling, primary screen, Q293 LMP1-TROYcd cells, NF-kB luciferase, uHTS. inhibition, % at 10 µM. Q293 LMP1-TROYcd NF-kB luciferase reporter, 4 h. AID 1347056, 2019. 360,000 tested, 0.98% active;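 active = compounds whose plate-normalised and pattern-corrected inhibition of the luciferase reporter signal at the single screening dose is 50% or more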
PAX8 reporter – inhibitors of PAX8-driven TPO luciferase reporter, primary screen, RMG-I cells, single concentration; SteadyGlo, 24 h; inhibition, % at 12.6 µM; 360,000 tested, 1.2% active;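 active = mean replicate inhibition at least 60% with every replicate also reaching 60%; inconclusive = only one of the two criteria is met; inactive = mean below 60% and not all replicates reaching 60%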;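 also: luciferase light reporting Pax8 driven TPO promoter activity; plate controls were median of neutral control wells for no effect and mitoxantrone controls for full effect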
EWS-Fli block – EWS/Fli-driven NR0B1 reporter inhibitors, primary screen, A673 cells, NR0B1 luciferase, luminescence, MLPCN library | viability-normalised | inhibition, % at 12.6 µM | 350,000 tested, 0.67% active | AID 651661, 2012;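 active = mean inhibition of at least 50% after viability correction, with every replicate also passing that limit; inconclusive = mean reaches 50% but only one of two replicates passes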;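 also: firefly luciferase signal divided by Alamar Blue viability fluorescence both relative to DMSO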
An asterisk follows results filed as active.

How did C[C@@H]1CN([C@@H](C)CO)C(=O)Cc2cc(NC(=O)Nc3ccc4c(c3)OCO4)ccc2O[C@@H]1CN(C)Cc1ccc(C(=O)O)cc1 do in these assays?
LGR2 antag: -18.7; PAX8 reporter: 8.2; EWS-Fli block: -5.3

What do the screens show for `O=C1/C(=C/c2ccccc2O)SC(=S)N1Cc1cccnc1`?
LGR2 antag: 82.8*; TWEAK-Fn14 inh: 31.7; TROY NFkB inh: 30.3; PAX8 reporter: -12.7; EWS-Fli block: 48.7

Results for O=C(Nc1nccc(-c2cccs2)n1)c1ccccc1Cl ?
TWEAK-Fn14 inh: -12.0; TROY NFkB inh: -30.6

What do the screens show for `O=C(NC1CCCC(C(F)(F)F)C1)c1ccc([N+](=O)[O-])o1` (stereo unspecified)?
LGR2 antag: 11.5; TWEAK-Fn14 inh: 7.6; TROY NFkB inh: -8.0; PAX8 reporter: 75.6*; EWS-Fli block: 22.0

What do the screens show for `C[C@@H]1CN([C@@H](C)CO)C(=O)c2cc(NS(=O)(=O)c3ccc(F)cc3)ccc2O[C@@H](C)CCCCO[C@@H]1CN(C)Cc1ccc(C(F)(F)F)cc1`?
LGR2 antag: 10.4; PAX8 reporter: 88.0*; EWS-Fli block: 0.4

How did O=C(Nc1nc(-c2ccc(S(=O)(=O)N3CCCC3)cc2)cs1)C1COc2ccccc2O1 (stereo unspecified) do in these assays?
TWEAK-Fn14 inh: 60.8*; TROY NFkB inh: 36.7

What do the screens show for `CCc1cccc(CC)c1NC(=O)C1CC(=O)N(c2ccc3c(c2)OCCO3)C1` (stereo unspecified)?
TWEAK-Fn14 inh: 68.9*; TROY NFkB inh: 21.8; PAX8 reporter: 1.4

Results for C[C@@H]1CN([C@H](C)CO)C(=O)c2cccc(N(C)C)c2O[C@@H]1CN(C)Cc1ccncc1 ?
LGR2 antag: 6.5; PAX8 reporter: 4.9; EWS-Fli block: -0.8

Results for O=C(NCc1ccccc1)[C@]1(Cc2ccccc2)N=C(c2ccc(OCCCO)cc2)O[C@@H]1c1ccccc1 ?
PAX8 reporter: 93.9*; EWS-Fli block: 29.8

What do the screens show for `CCCN(C)C[C@@H]1OCCCC[C@H](C)Oc2ccc(NC(=O)C3CCCCC3)cc2C(=O)N([C@@H](C)CO)C[C@@H]1C`?
LGR2 antag: -9.3; PAX8 reporter: -6.6; EWS-Fli block: 1.6

How did C[C@H](CO)N1C[C@H](C)[C@@H](CN(C)S(=O)(=O)c2ccc(F)cc2)Oc2ccc(NS(=O)(=O)c3cn(C)cn3)cc2C1=O do in these assays?
LGR2 antag: 4.7; EWS-Fli block: -4.7

What do the screens show for `Cc1nc(NC(=O)c2ccco2)sc1-c1csc(Nc2ccc(Cl)cc2Cl)n1`?
LGR2 antag: -23.1; TWEAK-Fn14 inh: 1.6; TROY NFkB inh: -39.1; PAX8 reporter: 19.7; EWS-Fli block: 2.6

Results for CCOC(=O)NC(=O)COC(=O)CCCSc1nc2ccccc2s1 ?
LGR2 antag: -12.0; TWEAK-Fn14 inh: 54.2*; TROY NFkB inh: 27.1; PAX8 reporter: 28.3; EWS-Fli block: 22.9

What do the screens show for `COCC(=O)N[C@@H]1CC[C@@H](CC(=O)NCc2ccccc2OC)O[C@@H]1CO`?
LGR2 antag: 78.9*; PAX8 reporter: -4.4; EWS-Fli block: -2.8

How did COc1ccc2c3c([nH]c2c1)[C@@H](CO)N(Cc1nccs1)CC31CN(C(=O)C2CCCC2)C1 do in these assays?
LGR2 antag: -4.8; PAX8 reporter: -11.7; EWS-Fli block: -6.1

How did CCc1ccccc1NC(=O)N1CCCc2ccccc21 do in these assays?
LGR2 antag: -9.6; TWEAK-Fn14 inh: 52.6*; TROY NFkB inh: 77.5*; PAX8 reporter: -15.5; EWS-Fli block: -7.8

Results for O=C1CN(C(=O)COc2ccc(Cl)c(Cl)c2)c2ccccc2N1 ?
LGR2 antag: 0.4; TWEAK-Fn14 inh: 2.2; TROY NFkB inh: 9.6; PAX8 reporter: -55.5; EWS-Fli block: 3.8

What do the screens show for `CCNC(=O)C[C@H]1CC[C@@H]2[C@@H](COc3ccc(NC(=O)c4ccc(C(F)(F)F)cc4)cc3C(=O)N2C)O1`?
LGR2 antag: 5.3; PAX8 reporter: 3.0; EWS-Fli block: -26.0

Results for CC(C)CCn1c(N)c(S(=O)(=O)c2cccs2)c2nc3ccccc3nc21 ?
LGR2 antag: 31.1; TWEAK-Fn14 inh: 90.2*; TROY NFkB inh: 86.3*; EWS-Fli block: 15.5

What do the screens show for `N#C[C@H]1[C@@H](c2ccccc2)[C@H](CO)N1S(=O)(=O)Cc1ccccc1`?
LGR2 antag: -0.7; PAX8 reporter: 4.8; EWS-Fli block: 7.2

Results for COc1ccc(/C=C/c2ccc3c(Br)ccc(O)c3n2)cc1 ?
LGR2 antag: -93.0; TWEAK-Fn14 inh: -24.5; TROY NFkB inh: -60.8; PAX8 reporter: -112.9; EWS-Fli block: -6.1

What do the screens show for `Cc1ccc2cc(CN(Cc3ccco3)C(=O)NCc3ccccc3)c(=O)[nH]c2c1C`?
TWEAK-Fn14 inh: 21.8; TROY NFkB inh: 50.2*

Results for COc1ccc(C(=O)NOCc2ccccc2)cc1 ?
LGR2 antag: 73.3*; TWEAK-Fn14 inh: 86.0*; TROY NFkB inh: 47.1; PAX8 reporter: 1.2; EWS-Fli block: 14.3

Results for Cc1ccc(C(=O)Nc2ccccc2C(=O)N2CCCC2)cc1[N+](=O)[O-] ?
LGR2 antag: -1.1; TWEAK-Fn14 inh: 100.1*; TROY NFkB inh: 90.4*; PAX8 reporter: 0.3

What do the screens show for `c1nc(CCO[C@H]2CCCCO2)cc2cc3c(cc12)OCO3`?
LGR2 antag: 90.8*; TWEAK-Fn14 inh: 92.1*; TROY NFkB inh: 60.4*; PAX8 reporter: 4.8; EWS-Fli block: 75.0*

What do the screens show for `Cc1ccc(S(=O)(=O)N2CCCC2C(=O)NC2CCCCC2)cc1` (stereo unspecified)?
TWEAK-Fn14 inh: -6.6; TROY NFkB inh: 3.2

What do the screens show for `COc1cc2c(cc1OC)/C(=C/c1ccc(Cl)cc1)C(=O)OC2`?
LGR2 antag: 20.4; TWEAK-Fn14 inh: 25.3; TROY NFkB inh: 50.2*; PAX8 reporter: -4.3

Results for COc1ccc(/C=N/n2c(=O)[nH]c3c([nH]c4ccc(F)cc43)c2=O)cc1CN1CCCCC1 ?
LGR2 antag: 10.5; TWEAK-Fn14 inh: 9.3; TROY NFkB inh: -13.6; PAX8 reporter: 11.2; EWS-Fli block: 15.0

What do the screens show for `N#C/C(=N/Nc1ccc(OC(F)(F)F)cc1)C(N)=S`?
LGR2 antag: 33.4; TWEAK-Fn14 inh: 79.5*; TROY NFkB inh: 48.6; PAX8 reporter: 80.8*; EWS-Fli block: -35.0

How did O=C(C[C@H]1C=C[C@H](NS(=O)(=O)c2ccccc2)[C@@H](CO)O1)NCc1ccc(Cl)c(Cl)c1 do in these assays?
LGR2 antag: -4.1; PAX8 reporter: 11.0; EWS-Fli block: 2.4

What do the screens show for `Nc1c(S(=O)(=O)c2cccs2)c2nc3ccccc3nc2n1Cc1cccs1`?
TWEAK-Fn14 inh: 24.5; TROY NFkB inh: 69.8*

What do the screens show for `COc1ccc2c3c([nH]c2c1)[C@@H](CO)N(C(=O)Nc1ccc(F)cc1)CC31CN(Cc2nccs2)C1`?
LGR2 antag: -8.1; EWS-Fli block: 3.8
